Measured values taken from article PMC5540273 (PLoS ONE, 2017).

Test system: FES
Conditions: concentration: 1 μM, replicates: in singlicate; n = 1
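Note: KINOMEscan kinase panel screen.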

| SMILES | %Inh [%] |
| --- | --- |
| O=C(NCCNc1ccnc(Nc2ccc(F)cc2)n1)c1cc2ccccc2s1 [GSK1379874] | 0 |
| Cc1nnc(-c2ccc3occ(-c4ccc(C(C)O)cc4)c3c2)o1 (stereo not shown) | 17 |
| NS(=O)(=O)CCc1cccc(Nc2nccc(-c3c(-c4cccc(NC(=O)c5c(F)cccc5F)c4)nn4ccccc34)n2)c1 [GSK336735] | 22 |
| NS(=O)(=O)c1cccc(-c2ccc3nccc(-c4cccc(S(N)(=O)=O)c4)c3c2)c1 [GW867253] | 0 |
| Cc1nnc(-c2ccc(C)c(-c3ccc(C(=O)Nc4ccc(NS(C)(=O)=O)cc4)cc3)c2)o1 [GW702865] | 0 |
| Cl.Nc1ncnc2occ(-c3ccc(NC(=O)Nc4cc(C(F)(F)F)ccc4F)cc3)c12 [SB-707548] | 6 |
| O=C(NCCCN1CCOCC1)c1cccc(Nc2nccc(Nc3ccc(Oc4ccccc4)cc3)n2)c1 [GW663929] | 16 |
| O=C(c1ccc(-c2cc(-c3c[nH]nc3-c3ccccn3)ccn2)cc1)N1CCOCC1 [GW812171] | 0 |
| CN1c2ccc(NCc3ccc(F)cc3)cc2-c2c(cnn2C)S1(=O)=O | 4 |
| Cc1nnc(-c2ccc3ncc(-c4ccc(S(C)=O)cc4)n3c2)o1 (stereo not shown) | 4 |
| COc1cc2ncn(-c3cc(OCc4sccc4Cl)c(C(N)=O)s3)c2cc1OC [GSK448459] | 0 |
| [2H]C([2H])(c1cccc(C(F)(F)F)c1C)n1ccn2c(=O)nc(N3CCOCC3)cc12 [GSK2336394] | 0 |
| Cl.Oc1cccc(Nc2ccnc3cc(-c4ccncc4)ccc23)c1 [GW494601] | 0 |
| CCc1nc(-c2cccc(C)c2)c(-c2ccnc(NCc3ccccc3)c2)s1 | 6 |
| CN(C(=O)c1ccc(-c2cc(-c3c[nH]nc3-c3ccccn3)ccn2)cc1)C1CCOCC1 [GW810083] | 14 |
| O=C(NOCC1CC1)c1ccc(F)c(F)c1Nc1ccc(I)cc1Cl | 0 |
| N#Cc1ccc(-c2cc(-c3c[nH]nc3-c3ccccn3)ccn2)cc1 [GW693028] | 4 |
| CN1c2ccc(CNc3ccc(F)cc3)cc2-c2c(cnn2C)S1(=O)=O | 0 |

| SMILES | %Inh [%] |
| --- | --- |
| O=c1cc(N2CCOCC2)nc2n(Cc3cccc(C(F)(F)F)c3)ccn12 [GSK2297543] | 0 |
| O=C(NCCNc1ccnc(Nc2ccc(F)cc2)n1)Nc1ccccc1F [GSK1379880] | 0 |
| COc1cc2c(cc1OC[C@@H](O)CO)ncc1c3ccc(C#N)cc3[nH]c21 | 8 |
| CCCCCc1nc2c(N)ncnc2n1CCCCC [SKF-97255] | 0 |
| O=C(Nc1cccc(-c2nn3ncccc3c2-c2ccnc(Nc3cccc(C(F)(F)F)c3)n2)c1)c1c(F)cccc1F [GSK299495] | 0 |
| O=c1cc(N2CCOCC2)nc2n(Cc3cccc4ccccc34)ccn12 [GSK2333389] | 0 |
| Cc1c(Cn2c(C)nn3c(=O)cc(N4CCOC(C)C4)nc23)cccc1C(F)(F)F (stereo not shown) [GSK2344444] | 0 |
| O=C1NC(=O)C(N2CCc3ccccc32)=C1c1cccc(Cl)c1 [SB-408010] | 31 |
| N#Cc1c(N2CCOCC2)sc(-c2ccn[nH]2)c1-c1ccc(Cl)cc1 | 27 |
| Cn1cc(-c2ccc3c(c2)CCN3C(=O)Cc2ccccc2Cl)c2c(N)ncnc21 [GSK2608885] | 22 |
| COc1cc(Nc2nccc(N3CCC(NC(=O)c4cccc(NC(C)=O)c4)C3)n2)cc(OC)c1OC (stereo not shown) [GSK1379754] | 11 |
| COc1ccc(S(=O)(=O)NC2CCN(c3cc(C)nc(Nc4cccc(C#N)c4)n3)CC2)cc1.O=C(O)C(F)(F)F [GSK1653539] | 12 |
| COc1cc2c(cc1OCCN1CCN(C)CC1)ncc1c3ccc(C#N)cc3[nH]c21 | 0 |
| O=C(Nc1n[nH]c2cc(-c3cccc(F)c3)ccc12)C1CC1 [SB-735464] | 34 |
| Cc1cccc(-c2nc(Nc3ccc4ncsc4c3)c3ccccc3n2)n1 [GW867588] | 13 |
| Nc1nccc(-c2c(-c3ccc(F)cc3)ncn2C2CCN(CC(F)(F)F)CC2)n1 [SB-236560] | 0 |
| COc1ccc(Nc2nccc(N3CCC(NC(=O)Nc4cccc(C(C)=O)c4)C3)n2)cc1 (stereo not shown) [GSK1379731] | 1 |

Test system: FGFR1
Conditions: concentration: 1 μM, replicates: in singlicate; n = 1

| SMILES | %Inh [%] |
| --- | --- |
| O=C(NCCNc1ccnc(Nc2ccc(F)cc2)n1)c1cc2ccccc2s1 [GSK1379874] | 0 |
| Cc1nnc(-c2ccc3occ(-c4ccc(C(C)O)cc4)c3c2)o1 (stereo not shown) | 0 |
| NS(=O)(=O)CCc1cccc(Nc2nccc(-c3c(-c4cccc(NC(=O)c5c(F)cccc5F)c4)nn4ccccc34)n2)c1 [GSK336735] | 44 |
| NS(=O)(=O)c1cccc(-c2ccc3nccc(-c4cccc(S(N)(=O)=O)c4)c3c2)c1 [GW867253] | 11 |
| Cc1nnc(-c2ccc(C)c(-c3ccc(C(=O)Nc4ccc(NS(C)(=O)=O)cc4)cc3)c2)o1 [GW702865] | 0 |
| Cl.Nc1ncnc2occ(-c3ccc(NC(=O)Nc4cc(C(F)(F)F)ccc4F)cc3)c12 [SB-707548] | 74 |
| O=C(NCCCN1CCOCC1)c1cccc(Nc2nccc(Nc3ccc(Oc4ccccc4)cc3)n2)c1 [GW663929] | 0 |
| O=C(c1ccc(-c2cc(-c3c[nH]nc3-c3ccccn3)ccn2)cc1)N1CCOCC1 [GW812171] | 4 |
| CN1c2ccc(NCc3ccc(F)cc3)cc2-c2c(cnn2C)S1(=O)=O | 2 |
| Cc1nnc(-c2ccc3ncc(-c4ccc(S(C)=O)cc4)n3c2)o1 (stereo not shown) | 0 |
| COc1cc2ncn(-c3cc(OCc4sccc4Cl)c(C(N)=O)s3)c2cc1OC [GSK448459] | 0 |
| [2H]C([2H])(c1cccc(C(F)(F)F)c1C)n1ccn2c(=O)nc(N3CCOCC3)cc12 [GSK2336394] | 7 |
| Cl.Oc1cccc(Nc2ccnc3cc(-c4ccncc4)ccc23)c1 [GW494601] | 59 |
| CCc1nc(-c2cccc(C)c2)c(-c2ccnc(NCc3ccccc3)c2)s1 | 0 |
| CN(C(=O)c1ccc(-c2cc(-c3c[nH]nc3-c3ccccn3)ccn2)cc1)C1CCOCC1 [GW810083] | 4 |
| O=C(NOCC1CC1)c1ccc(F)c(F)c1Nc1ccc(I)cc1Cl | 0 |
| N#Cc1ccc(-c2cc(-c3c[nH]nc3-c3ccccn3)ccn2)cc1 [GW693028] | 0 |
| CN1c2ccc(CNc3ccc(F)cc3)cc2-c2c(cnn2C)S1(=O)=O | 0 |

| SMILES | %Inh [%] |
| --- | --- |
| O=c1cc(N2CCOCC2)nc2n(Cc3cccc(C(F)(F)F)c3)ccn12 [GSK2297543] | 11 |
| O=C(NCCNc1ccnc(Nc2ccc(F)cc2)n1)Nc1ccccc1F [GSK1379880] | 0 |
| COc1cc2c(cc1OC[C@@H](O)CO)ncc1c3ccc(C#N)cc3[nH]c21 | 0 |
| CCCCCc1nc2c(N)ncnc2n1CCCCC [SKF-97255] | 11 |
| O=C(Nc1cccc(-c2nn3ncccc3c2-c2ccnc(Nc3cccc(C(F)(F)F)c3)n2)c1)c1c(F)cccc1F [GSK299495] | 0 |
| O=c1cc(N2CCOCC2)nc2n(Cc3cccc4ccccc34)ccn12 [GSK2333389] | 4 |
| Cc1c(Cn2c(C)nn3c(=O)cc(N4CCOC(C)C4)nc23)cccc1C(F)(F)F (stereo not shown) [GSK2344444] | 3 |
| O=C1NC(=O)C(N2CCc3ccccc32)=C1c1cccc(Cl)c1 [SB-408010] | 5 |
| N#Cc1c(N2CCOCC2)sc(-c2ccn[nH]2)c1-c1ccc(Cl)cc1 | 7 |
| Cn1cc(-c2ccc3c(c2)CCN3C(=O)Cc2ccccc2Cl)c2c(N)ncnc21 [GSK2608885] | 59 |
| COc1cc(Nc2nccc(N3CCC(NC(=O)c4cccc(NC(C)=O)c4)C3)n2)cc(OC)c1OC (stereo not shown) [GSK1379754] | 21 |
| COc1ccc(S(=O)(=O)NC2CCN(c3cc(C)nc(Nc4cccc(C#N)c4)n3)CC2)cc1.O=C(O)C(F)(F)F [GSK1653539] | 0 |
| COc1cc2c(cc1OCCN1CCN(C)CC1)ncc1c3ccc(C#N)cc3[nH]c21 | 0 |
| O=C(Nc1n[nH]c2cc(-c3cccc(F)c3)ccc12)C1CC1 [SB-735464] | 0 |
| Cc1cccc(-c2nc(Nc3ccc4ncsc4c3)c3ccccc3n2)n1 [GW867588] | 0 |
| Nc1nccc(-c2c(-c3ccc(F)cc3)ncn2C2CCN(CC(F)(F)F)CC2)n1 [SB-236560] | 0 |
| COc1ccc(Nc2nccc(N3CCC(NC(=O)Nc4cccc(C(C)=O)c4)C3)n2)cc1 (stereo not shown) [GSK1379731] | 3 |
